The conditions of experiment [1]: Ebola virus entry assay, green fluorescence channel.
The conditions of experiment [2]: Ebola virus entry assay, green fluorescence channel. The source holds these as a separate data set.
For experiment [3] the following is noted: Ebola virus entry assay, ratio channel readout.
For experiment [4] the following is noted: Ebola virus entry assay, ratio channel.
For experiment [5] the following is noted: Ebola virus entry assay, blue channel fluorescence.
The conditions of experiment [6]: Ebola virus entry assay, blue channel fluorescence. The source holds these as a separate data set.
Experiment [7] has as its target T1, Hexokinase-4 (Homo sapiens) + Glucokinase regulatory protein (Homo sapiens) (UniProt P35557+Q14397). In words: qHTS assay for inhibitors of recombinant human GCK-GKRP interaction: ADP-Glo assay (AID 743206; active = well fitted curve in the direction sought with a large enough effect; an effect the other way counts as inactive or inconclusive;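 note: plate controls were DMSO plus enzyme for no effect and no enzyme for full effect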). Conditions: ADP-Glo luminescence, 60 min, 0% = vehicle-only wells with enzyme present; series mostly up to 76.9 µM. An outline of the steps: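 Pin-transferred compounds meet a 15 nM GST-GCK/15 nM FLAG-GKRP/2 uM S6P mix (dispense concentrations). ATP is then added to 0.4 mM final with 5 mM glucose, and the reaction runs 60 min at room temperature. ADP is quantified luminescently.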
(In general: In qHTS, concentration-response curves come from the screen itself.)

Experiment [8] addresses T1, Hexokinase-4 (Homo sapiens) + Glucokinase regulatory protein (Homo sapiens). Briefly: qHTS assay for inhibitors of recombinant human GCK-GKRP interaction: HTRF assay (AID 743207; active = well fitted curve in the direction sought with a large enough effect; an effect the other way counts as inactive or inconclusive;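 note: 0% = DMSO with GCK present and -100% = DMSO wells lacking GCK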). The settings on record: recombinant GCK-GKRP HTRF binding, 60 min; series mostly up to 57.5 µM. An outline of the steps:
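GST-GCK and FLAG-GKRP (5 nM each) were combined with 2 uM S6P in pH 7.1 Hepes/MgCl2/KCl/DTT buffer, then compound and anti-FLAG XL665/anti-GST K antibodies were added. After 60 min at room temperature, HTRF 665/615 nm emission was read.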

The nature of experiment [9]: qHTS Assay for Identifying Gametocytocidal Compounds (AID 743244; active = well fitted curve in the direction sought with a large enough effect; an effect the other way counts as inactive or inconclusive; note: potency is the fitted concentration of half-maximal effect;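 for max response: % is set by controls: 0 for no effect and ±100 for the full control effect; actives lower the fluorescent signal which means gametocytes are killed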). The settings on record: P. falciparum 3D7 stage III-V gametocytes, alamarBlue, 72 h; max response: stronger effect = lower value. An outline of the steps: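 Viability read-out was resazurin reduction (alamarBlue, 24 h) measured at Ex 525/Em 598 nm. Beforehand, late-stage (III-V) 3D7 P. falciparum gametocytes at 20,000 cells/well were incubated with compound 72 h at 37C under 5% CO2.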

The nature of experiment [10]: qHTS assay for small molecule agonists of the antioxidant response element (ARE) signaling pathway measured by Nrf2-dependant transcriptional activity (AID 720636; active = well fitted curve in the direction sought with a large enough effect in the repeat runs; an effect the other way counts as inactive or inconclusive; note: potency is the fitted concentration of half-maximal effect). Conditions: ARE-luc HepG2, Nrf2 luciferase reporter, 16 h; series mostly up to 92.4 µM. In a few lines: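 Cells: ARE-luc HepG2 with Nrf2-responsive luciferase. Medium contained 1% dialyzed FBS. Compound exposure lasted 16 hr at 37 C and 5% CO2, followed by ONE-Glo luciferase detection.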

Experiment [11] can be described thus: qHTS assay for small molecule antagonists of the retinoid-related orphan receptor gamma (ROR-gamma) signaling pathway - cell viability counter screen (AID 720652; active = well fitted curve in the direction sought with a large enough effect in the repeat runs; an effect the other way counts as inactive or inconclusive;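 note: compound exposure lasted 16 hr before ATP read; % is set by controls: 0 for no effect and ±100 for the full control effect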). Conditions: RORgamma reporter cell line viability counter screen; series mostly up to 92.2 µM. In a few lines: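 Cytotoxicity counter screen: intracellular ATP (CellTiter-Glo luminescence) measured in the doxycycline-induced CHO RORE-luciferase reporter line after 16 hr compound exposure at 37 C, 5% CO2.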

A short description of experiment [12]: qHTS assay for small molecule agonists of the antioxidant response element (ARE) signaling pathway measured by Nrf2-dependant transcriptional activity - cell viability counter screen (AID 720653; active = well fitted curve in the direction sought with a large enough effect in the repeat runs; an effect the other way counts as inactive or inconclusive; note: % is set by controls: 0 for no effect and ±100 for the full control effect). Conditions: ARE-bla HepG2 viability, CellTiter-Glo ATP luminescence, 16 h; max response: stronger effect = lower value. In a few lines:
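Cytotoxicity counter screen: intracellular ATP quantified by CellTiter-Glo luminescence in the same ARE-bla HepG2 plates, after 16 h compound exposure and a 2 h beta-lactamase substrate step.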

Experiment [13] in a line: qHTS assay for cell viability of HEK293 cells (AID 743288; active = well fitted curve in the direction sought with a large enough effect; an effect the other way counts as inactive or inconclusive; note: % is set by controls: 0 for no effect and ±100 for the full control effect; nearly all actives have a fitted effect of over 50% in size). The settings on record: ATP luminescence (CellTiter-Glo), 18 h; max response: stronger effect = lower value. An outline of the steps:
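After 18 h compound exposure at 37 C, parental HEK293 cells (2,000/well) are lysed with CellTiter-Glo and luminescence is read following 30 min at room temperature.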

A short description of experiment [14]: qHTS profiling for inhibitors of Plasmodium falciparum (3D7) proliferation (AID 743322).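 Note: infected erythrocytes exposed to compound for 72 h before lysis; 100% = DMSO vehicle wells and 0% = 0.29 µM artemisinin.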 The settings on record: P. falciparum 3D7 proliferation; at 28.7 µM (top of the series). An outline of the steps:
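Parasite DNA was quantified by SYBR Green I fluorescence (ex 485, em 535 nm) after overnight lysis in saponin/Triton buffer at room temperature. Cultures at 0.3% parasitemia and 2.5% hematocrit were first exposed to compound for 72 h at 37 C; signals were normalised to artemisinin (0.29 uM) and vehicle wells.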

Experiment [15] is described as follows: qHTS profiling for inhibitors of Plasmodium falciparum (DD2) proliferation (AID 743323). Conditions: lower = more inhibition; at 28.7 µM (top of the series). In a few lines: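 1536-well qHTS; infected RBCs 0.3% parasitemia/2.5% Hct final; cpd 72 h 37 C 5% CO2; lysis buffer + SYBR Green I, o/n RT dark; FI 485/535; norm. to 0.29 uM artemisinin and DMSO, plate-stack corrected.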

Experiment [16] in a line: qHTS profiling for inhibitors of Plasmodium falciparum (HB3) proliferation (AID 743324; active = well fitted curve in the direction sought with a large enough effect; an effect the other way counts as inactive or inconclusive;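 note: 100% = DMSO vehicle wells and 0% = artemisinin-treated control wells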). Conditions: Plasmodium falciparum HB3 blood-stage proliferation; at 28.7 µM (top of the series). An outline of the steps: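 SYBR Green fluorescence (485 ex/535 em) of lysed cultures, incubated overnight at room temperature in the dark, quantifies parasite DNA. Infected erythrocytes at 0.3% parasitemia and 2.5% hematocrit were exposed 72 h; values normalized to DMSO and 0.29 uM artemisinin controls.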

Where “and” joins values, the source holds several entries; their conditions need not be identical. Identical values can stand only once. Results filed as inconclusive are left out. For part of these data: Results with a measured potency or affinity are listed apart. Calls of active or inactive are those of the source.
Throughout, for efficacy: 0% is about no effect.

T1 sequence (P35557 whole entry, looked up): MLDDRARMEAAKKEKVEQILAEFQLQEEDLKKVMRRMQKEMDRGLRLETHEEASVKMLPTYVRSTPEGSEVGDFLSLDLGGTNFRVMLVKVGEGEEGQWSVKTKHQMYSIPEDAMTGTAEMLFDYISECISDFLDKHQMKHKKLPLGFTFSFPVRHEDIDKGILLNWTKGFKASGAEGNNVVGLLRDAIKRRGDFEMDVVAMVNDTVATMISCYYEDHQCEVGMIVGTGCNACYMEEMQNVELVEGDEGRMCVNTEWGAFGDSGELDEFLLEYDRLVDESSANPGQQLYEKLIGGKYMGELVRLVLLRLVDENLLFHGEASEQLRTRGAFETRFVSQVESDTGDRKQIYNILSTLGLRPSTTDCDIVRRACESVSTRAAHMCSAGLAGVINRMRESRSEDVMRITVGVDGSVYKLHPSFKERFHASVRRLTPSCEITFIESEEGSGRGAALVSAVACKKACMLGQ
T1 sequence (Q14397 whole entry, looked up): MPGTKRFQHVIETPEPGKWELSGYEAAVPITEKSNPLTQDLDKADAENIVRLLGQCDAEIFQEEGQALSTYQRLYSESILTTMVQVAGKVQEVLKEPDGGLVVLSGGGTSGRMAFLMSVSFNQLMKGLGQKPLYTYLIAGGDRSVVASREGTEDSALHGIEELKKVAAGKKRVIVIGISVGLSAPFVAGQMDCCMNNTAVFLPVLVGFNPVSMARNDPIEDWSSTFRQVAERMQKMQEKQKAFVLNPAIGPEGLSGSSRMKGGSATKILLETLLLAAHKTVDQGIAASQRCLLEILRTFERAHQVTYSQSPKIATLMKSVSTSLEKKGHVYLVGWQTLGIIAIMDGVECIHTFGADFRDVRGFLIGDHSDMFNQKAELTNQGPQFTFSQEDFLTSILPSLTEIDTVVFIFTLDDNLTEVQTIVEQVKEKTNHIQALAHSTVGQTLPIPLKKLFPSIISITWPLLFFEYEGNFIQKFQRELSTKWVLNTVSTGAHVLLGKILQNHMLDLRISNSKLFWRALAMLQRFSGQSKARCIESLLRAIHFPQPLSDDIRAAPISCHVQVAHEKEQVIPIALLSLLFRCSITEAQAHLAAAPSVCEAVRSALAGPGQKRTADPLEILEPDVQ

Turning to `COC(=O)C1=C(C)NC(C)=C(C(=O)OC(C)C)C1c1cccc2nonc12` (stereo not drawn), the efficacy in experiment [1] is -20.5% (inactive). Besides, the outcome in [2], in [3] and in experiment [4] was inactive.
Take `C[C@H]1[C@H](NC(=O)/C(=N/OC(C)(C)C(=O)O)c2csc(N)n2)C(=O)N1S(=O)(=O)O` (stereo in doubt): the efficacy in experiment [1] was 16.2% (inactive). Further, the result in [5], in [2] and in [4] was inactive.
As to `O=C1CCC(N2C(=O)c3ccccc3C2=O)C(=O)N1` (stereo not drawn), the efficacy in [1] is -16.4% (inactive). Moreover, the outcome in experiment [2], in experiment [3], in [6] and in [4] was inactive.
In general, AC50 refers to the concentration at which the activity in the assay is half-maximal. In the case of `CC(C)c1nc(CN(C)C(=O)N[C@H](C(=O)N[C@@H](Cc2ccccc2)C[C@H](O)[C@H](Cc2ccccc2)NC(=O)OCc2cncs2)C(C)C)cs1`, the efficacy in experiment [1] was 31.8% (inactive). Also, the result in experiment [2], in experiment [3] and in experiment [6] was inactive. For the same compound, the AC50 in experiment [4] is 22.4 µM (active).
Regarding `COC(=O)Nc1nc2ccc(C(=O)c3cccs3)cc2[nH]1`, in experiment [1], the efficacy was 64.8% (inactive). Moreover, the AC50 in experiment [6] and in [4] was 0.708 µM (active) throughout.
In the case of `CC1=NS(=O)(=O)c2cc(Cl)ccc2N1`, in experiment [1], the efficacy was -18.7% (inactive). Further, the call in experiment [5], in [2] and in experiment [4] was inactive.
For `Cc1ccccc1C(=O)Nc1ccc(C(=O)N2CCCC(O)c3cc(Cl)ccc32)c(C)c1` (stereo not drawn), in experiment [1], the efficacy was 54.1% (inactive). The result in experiment [5] and in experiment [3] was inactive. Besides, the AC50 in experiment [6] and in [4] was 25.1 µM (active) each time.
`CC[C@@H](CO)NC(=O)[C@@H]1C=C2c3cccc4c3c(cn4C)C[C@H]2N(C)C1`: the result in experiment [7], in [8], in [5], in [3] and in experiment [4] was inactive. Moreover, the max response in experiment [9] is 1.36% (inactive). Further, the efficacy in experiment [1] is 9.51% (inactive).
For the compound `CC(C)OC(=O)C(C)(C)Oc1ccc(C(=O)c2ccc(Cl)cc2)cc1`, the efficacy in experiment [1] is 75.8% (inactive). For the same compound, the compound was classed as inactive in [2], in experiment [3], in experiment [6] and in experiment [4].
With `CCC[C@H](N[C@@H](C)C(=O)N1[C@H](C(=O)O)C[C@@H]2CCCC[C@@H]21)C(=O)OCC`, the efficacy in experiment [1] was -25% (inactive). In addition, the outcome in [2], in [6] and in experiment [4] was inactive.
Turning to `CC(C)NCC(O)COc1cccc2[nH]ccc12` (stereo not drawn), the efficacy in experiment [1] was -19.5% (inactive). Besides, the compound was classed as inactive in [5], in experiment [3] and in [4]. Moreover, the half-maximal activity concentration (AC50) in [6] is 39.8 µM (active).
Take `Cc1cc(OCCOCC[N+](C)(C)Cc2ccccc2)ccc1C(C)(C)CC(C)(C)C`: the efficacy in [1] is -204% (inactive). Moreover, the concentration at half-maximal activity (AC50) in experiment [6] was 8.91 µM (active); in [4], 3.98 µM (active).
Regarding `CCOC(=O)[C@H](CCc1ccccc1)N[C@@H](C)C(=O)N1Cc2ccccc2C[C@H]1C(=O)O`, the efficacy in experiment [1] is 30.9% (inactive). Also, the compound was called inactive in [2], in experiment [3] and in experiment [4].
Consider `Oc1ccc(Cl)cc1Cc1ccccc1`, for which the Potency result in [10] and in [11] was “inactive” each time. Also, the max response was 1.75% (inactive) and 7.8% (inactive) in [12]; -3.88% (inactive) and -14.6% (inactive) in experiment [9]; -10.2% (inactive) and -5.38% (inactive) in [13]. Besides, the efficacy in experiment [1] is -105% (inactive). Besides, the AC50 in experiment [6] is 20 µM (active); in experiment [4] it was 10 µM (active) and 14.1 µM (active).
As for `Clc1ccc(COC(Cn2ccnc2)c2ccc(Cl)cc2Cl)cc1` (stereo not drawn), the Potency result in [10] is “inactive”. In addition, the figures for the max response in experiment [12] and in [13] were -7.45% (inactive) and -21% (inactive), respectively. Besides, the Potency in experiment [9] was 10 µM (active). Further, the efficacy in [1] is -214% (inactive). For the same compound, the AC50 was 10 µM (active) in experiment [6] and 3.55 µM (active) in experiment [4].
For `O=c1oc2ccccc2c(O)c1C(CC(O)c1ccc(-c2ccc(Br)cc2)cc1)c1ccccc1` (stereo not drawn), in [10], the Potency result is “inactive”. The max response was -8.71% (inactive) in [12], -15.4% (inactive) in experiment [9] and -5.59% (inactive) in [13]. The efficacy in experiment [1] was 92.1% (inactive). Also, the call in experiment [6] and in experiment [4] was inactive.
For the compound `Oc1cccc2cccnc12`, the Potency in [10] is 42.2 µM (active); in [9] it was 11.2 µM (active) and 25.1 µM (active). The Potency entry in experiment [11] was “inactive”. Also, the max response was -16.3% (inactive) in [12] and -19.7% (inactive) in experiment [13]. Also, the efficacy in experiment [1] was -17.8% (inactive). Also, the compound was classed as inactive in experiment [6] and in experiment [4].
As to `c1ccc2c(c1)Nc1ccccc1S2`, the Potency result in experiment [10] and in experiment [11] was “inactive” each time. In addition, the max response was -25.7% (inactive) and -9.49% (inactive) in experiment [12]; -11.4% (inactive) and -9% (inactive) in experiment [13]. In experiment [9], the Potency is 22.4 µM (active) and 28.2 µM (active). Besides, the efficacy in [1] is 4% (inactive). Besides, the call in [6] and in [4] was inactive.
`CC1(CN2CCC(n3c(=O)[nH]c4ccccc43)CC2)OCc2ccccc2-n2cccc21` (stereo not drawn): in experiment [1], the efficacy is 64.1% (inactive). The values for the AC50 in experiment [6] and in [4] were 20 µM (active) and 15.8 µM (active), respectively.
Take `C[C@]12CCC(=O)C(O)=C1CC[C@@H]1[C@@H]2CC[C@]2(C)C(=O)CC[C@@H]12`: the Potency entry in experiment [10] was “inactive”. Also, the max response in [12] is -0.568% (inactive); in experiment [9] it was 8.31% (inactive) and 12.3% (inactive); in experiment [13] it was -3.27% (inactive). Further, the result in [7], in experiment [8], in experiment [6] and in [4] was inactive. Also, in experiment [14], the remaining parasite growth % (stronger effect = lower value) was determined as 90.5%. This compound also showed an activity, percent of control in [15] of 71.8%. For the same compound, the remaining proliferation (% of control), lower = more inhibition in experiment [16] was determined as 108%. Besides, the efficacy in experiment [1] is -14% (inactive).
With `O=[N+]([O-])c1ccc(O)c2ncccc12`, the efficacy in experiment [1] was -18.6% (inactive). For the same compound, the figures for the concentration at half-maximal activity (AC50) in experiment [6] and in experiment [4] were 31.6 µM (active) and 28.2 µM (active), respectively.
For the compound `NC(=O)N/N=C/c1ccc([N+](=O)[O-])o1`, the efficacy in [1] is 31.4% (inactive). In addition, the result in [6] and in experiment [4] was inactive.
Regarding `CCn1cc(C(=O)O)c(=O)c2ccc(C)nc21`, the efficacy in [1] was 67.7% (inactive). In addition, the call in experiment [6] and in experiment [4] was inactive.
On to `CN1CC(=O)N/C1=N/C(=O)Nc1cccc(Cl)c1`, for which the efficacy in [1] was -15.3% (inactive). Further, the call in experiment [6] and in experiment [4] was inactive.

The values are drawn from PubChem BioAssay (NCATS).
